We go through seven compounds from ChEMBL document CHEMBL1961873, “Compounds: GSK PKIS; Assays: Nanosyn kinase panel” (2012).

In experiment [1] the target is T1, Muscle, skeletal receptor tyrosine-protein kinase (Homo sapiens) (UniProt O15146).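 Further: reported value is the mean percent inhibition of MuSK kinase.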
T1 sequence (whole entry): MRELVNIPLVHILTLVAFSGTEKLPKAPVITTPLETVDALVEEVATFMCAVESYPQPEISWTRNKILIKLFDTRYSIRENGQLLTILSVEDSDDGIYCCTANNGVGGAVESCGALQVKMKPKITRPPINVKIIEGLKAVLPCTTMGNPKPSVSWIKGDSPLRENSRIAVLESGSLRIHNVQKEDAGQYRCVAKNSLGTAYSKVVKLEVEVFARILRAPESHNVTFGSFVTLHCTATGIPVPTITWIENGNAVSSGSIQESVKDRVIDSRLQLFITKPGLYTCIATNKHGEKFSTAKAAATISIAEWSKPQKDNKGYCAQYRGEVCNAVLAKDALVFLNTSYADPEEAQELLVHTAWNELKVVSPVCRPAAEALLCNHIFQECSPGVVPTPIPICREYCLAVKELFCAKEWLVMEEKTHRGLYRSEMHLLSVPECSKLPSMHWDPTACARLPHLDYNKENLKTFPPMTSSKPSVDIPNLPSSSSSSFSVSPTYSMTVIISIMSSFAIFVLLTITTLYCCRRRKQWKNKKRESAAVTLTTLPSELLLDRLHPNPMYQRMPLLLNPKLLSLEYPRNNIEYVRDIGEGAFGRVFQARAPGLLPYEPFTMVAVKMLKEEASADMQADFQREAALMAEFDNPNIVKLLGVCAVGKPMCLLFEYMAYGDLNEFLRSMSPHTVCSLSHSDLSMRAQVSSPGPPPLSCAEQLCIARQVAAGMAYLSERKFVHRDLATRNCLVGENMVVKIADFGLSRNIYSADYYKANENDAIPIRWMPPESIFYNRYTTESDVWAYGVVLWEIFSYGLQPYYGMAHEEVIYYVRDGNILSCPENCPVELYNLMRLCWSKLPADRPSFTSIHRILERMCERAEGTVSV
To be noted: at 1 µM.

Experiment [2] deals with Platelet-derived growth factor receptor alpha (Homo sapiens) (UniProt P16234). The conditions noted are these: at 0.1 µM.
Experiment [3] shares this target. To be noted: at 1 µM.
Experiment [4] concerns Platelet-derived growth factor receptor alpha (Homo sapiens), P16234 [D842V]. The conditions noted are these: at 0.1 µM.
For experiment [5] the test system is unchanged. The conditions noted are these: at 1 µM.
Experiment [6] has as its system Platelet-derived growth factor receptor alpha (Homo sapiens), P16234 [T674I]. To be noted: at 0.1 µM.
For experiment [7] the test system is unchanged. To be noted: at 1 µM.
For experiment [8], the system named is Platelet-derived growth factor receptor alpha (Homo sapiens), P16234 [V561D]. The conditions noted are these: at 0.1 µM.
The test system is the same in experiment [9]. To be noted: at 1 µM.
The target of experiment [10] is Platelet-derived growth factor receptor beta (Homo sapiens) (UniProt P09619). To be noted: at 0.1 µM.
For experiment [11] the target is unchanged. To be noted: at 1 µM.
In experiment [12] the target is Tyrosine-protein kinase FRK (Homo sapiens) (UniProt P42685). To be noted: at 0.1 µM.
The target is the same in experiment [13]. To be noted: at 1 µM.
Experiment [14] deals with Protein-tyrosine kinase 2-beta (Homo sapiens) (UniProt Q14289). The conditions noted are these: at 0.1 µM.
Experiment [15] shares this target. The conditions noted are these: at 1 µM.
For experiment [16], the target named is Proto-oncogene tyrosine-protein kinase receptor Ret (Homo sapiens) (UniProt P07949). To be noted: at 0.1 µM.
Experiment [17] has the same target. The conditions noted are these: at 1 µM.
The subject of experiment [18] is Proto-oncogene tyrosine-protein kinase receptor Ret (Homo sapiens), P07949 [V804L]. The conditions noted are these: at 0.1 µM.
Experiment [19] has the same test system. To be noted: at 1 µM.
The subject of experiment [20] is Proto-oncogene tyrosine-protein kinase receptor Ret (Homo sapiens), P07949 [Y791F]. To be noted: at 0.1 µM.

Chain of Proto-oncogene tyrosine-protein kinase receptor Ret (Homo sapiens), P07949 [V804L] (P07949 whole entry V804L): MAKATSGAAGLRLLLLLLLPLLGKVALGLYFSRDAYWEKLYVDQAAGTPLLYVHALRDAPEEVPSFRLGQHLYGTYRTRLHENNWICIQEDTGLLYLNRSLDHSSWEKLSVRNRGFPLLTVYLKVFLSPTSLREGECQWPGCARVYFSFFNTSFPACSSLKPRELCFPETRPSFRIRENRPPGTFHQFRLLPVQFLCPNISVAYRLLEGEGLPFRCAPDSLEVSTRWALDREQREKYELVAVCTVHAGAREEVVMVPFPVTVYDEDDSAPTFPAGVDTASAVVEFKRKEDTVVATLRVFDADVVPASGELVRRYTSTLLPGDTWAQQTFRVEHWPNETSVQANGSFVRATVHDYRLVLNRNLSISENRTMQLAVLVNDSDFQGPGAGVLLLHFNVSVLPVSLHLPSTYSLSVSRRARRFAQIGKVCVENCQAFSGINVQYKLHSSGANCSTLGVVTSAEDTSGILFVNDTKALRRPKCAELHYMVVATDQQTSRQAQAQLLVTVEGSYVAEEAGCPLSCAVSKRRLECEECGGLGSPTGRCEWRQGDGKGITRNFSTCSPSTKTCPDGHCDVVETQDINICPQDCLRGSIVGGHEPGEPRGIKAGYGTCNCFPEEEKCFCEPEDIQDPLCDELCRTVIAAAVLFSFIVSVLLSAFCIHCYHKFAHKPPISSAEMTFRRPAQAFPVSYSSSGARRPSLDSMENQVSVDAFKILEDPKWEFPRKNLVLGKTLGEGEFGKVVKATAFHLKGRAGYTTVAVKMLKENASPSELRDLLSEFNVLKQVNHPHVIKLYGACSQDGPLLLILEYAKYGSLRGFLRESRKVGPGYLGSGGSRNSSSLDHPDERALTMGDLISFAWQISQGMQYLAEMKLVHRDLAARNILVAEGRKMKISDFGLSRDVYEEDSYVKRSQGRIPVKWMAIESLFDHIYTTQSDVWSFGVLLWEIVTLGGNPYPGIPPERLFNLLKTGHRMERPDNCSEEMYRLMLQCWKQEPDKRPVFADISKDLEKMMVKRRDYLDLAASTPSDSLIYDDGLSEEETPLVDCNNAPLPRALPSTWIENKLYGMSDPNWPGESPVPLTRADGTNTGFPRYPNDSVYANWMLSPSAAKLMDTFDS
Chain of Platelet-derived growth factor receptor beta (Homo sapiens) (P09619 whole entry): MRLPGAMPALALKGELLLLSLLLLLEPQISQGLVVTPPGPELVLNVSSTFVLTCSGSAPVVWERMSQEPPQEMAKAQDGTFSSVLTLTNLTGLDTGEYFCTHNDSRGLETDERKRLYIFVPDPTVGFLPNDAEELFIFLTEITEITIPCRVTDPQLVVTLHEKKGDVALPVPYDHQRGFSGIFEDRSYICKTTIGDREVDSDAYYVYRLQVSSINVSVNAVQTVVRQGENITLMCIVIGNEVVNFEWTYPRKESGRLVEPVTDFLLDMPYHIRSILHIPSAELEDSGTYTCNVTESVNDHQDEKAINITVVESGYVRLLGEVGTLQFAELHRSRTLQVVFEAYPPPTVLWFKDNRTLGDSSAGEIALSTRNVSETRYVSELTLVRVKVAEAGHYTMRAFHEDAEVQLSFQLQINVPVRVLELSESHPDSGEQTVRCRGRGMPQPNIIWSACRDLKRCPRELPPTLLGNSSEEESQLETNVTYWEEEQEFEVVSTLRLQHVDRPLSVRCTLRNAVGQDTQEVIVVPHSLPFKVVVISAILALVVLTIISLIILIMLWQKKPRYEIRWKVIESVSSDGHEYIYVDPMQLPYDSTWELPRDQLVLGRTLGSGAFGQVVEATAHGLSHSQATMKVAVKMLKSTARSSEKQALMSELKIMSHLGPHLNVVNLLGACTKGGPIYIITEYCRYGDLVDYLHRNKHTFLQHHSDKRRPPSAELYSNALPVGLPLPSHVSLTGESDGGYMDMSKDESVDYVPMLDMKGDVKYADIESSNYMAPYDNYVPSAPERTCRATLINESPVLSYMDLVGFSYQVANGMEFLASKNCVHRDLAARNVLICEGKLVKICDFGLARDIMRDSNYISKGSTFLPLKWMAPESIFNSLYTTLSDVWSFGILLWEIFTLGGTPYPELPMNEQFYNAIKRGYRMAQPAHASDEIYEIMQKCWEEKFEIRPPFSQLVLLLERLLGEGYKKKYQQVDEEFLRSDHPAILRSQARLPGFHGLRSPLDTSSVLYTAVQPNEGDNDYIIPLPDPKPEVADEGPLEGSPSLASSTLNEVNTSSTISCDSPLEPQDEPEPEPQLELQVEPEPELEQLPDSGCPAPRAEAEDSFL
Chain of Platelet-derived growth factor receptor alpha (Homo sapiens), P16234 [D842V] (P16234 whole entry D842V): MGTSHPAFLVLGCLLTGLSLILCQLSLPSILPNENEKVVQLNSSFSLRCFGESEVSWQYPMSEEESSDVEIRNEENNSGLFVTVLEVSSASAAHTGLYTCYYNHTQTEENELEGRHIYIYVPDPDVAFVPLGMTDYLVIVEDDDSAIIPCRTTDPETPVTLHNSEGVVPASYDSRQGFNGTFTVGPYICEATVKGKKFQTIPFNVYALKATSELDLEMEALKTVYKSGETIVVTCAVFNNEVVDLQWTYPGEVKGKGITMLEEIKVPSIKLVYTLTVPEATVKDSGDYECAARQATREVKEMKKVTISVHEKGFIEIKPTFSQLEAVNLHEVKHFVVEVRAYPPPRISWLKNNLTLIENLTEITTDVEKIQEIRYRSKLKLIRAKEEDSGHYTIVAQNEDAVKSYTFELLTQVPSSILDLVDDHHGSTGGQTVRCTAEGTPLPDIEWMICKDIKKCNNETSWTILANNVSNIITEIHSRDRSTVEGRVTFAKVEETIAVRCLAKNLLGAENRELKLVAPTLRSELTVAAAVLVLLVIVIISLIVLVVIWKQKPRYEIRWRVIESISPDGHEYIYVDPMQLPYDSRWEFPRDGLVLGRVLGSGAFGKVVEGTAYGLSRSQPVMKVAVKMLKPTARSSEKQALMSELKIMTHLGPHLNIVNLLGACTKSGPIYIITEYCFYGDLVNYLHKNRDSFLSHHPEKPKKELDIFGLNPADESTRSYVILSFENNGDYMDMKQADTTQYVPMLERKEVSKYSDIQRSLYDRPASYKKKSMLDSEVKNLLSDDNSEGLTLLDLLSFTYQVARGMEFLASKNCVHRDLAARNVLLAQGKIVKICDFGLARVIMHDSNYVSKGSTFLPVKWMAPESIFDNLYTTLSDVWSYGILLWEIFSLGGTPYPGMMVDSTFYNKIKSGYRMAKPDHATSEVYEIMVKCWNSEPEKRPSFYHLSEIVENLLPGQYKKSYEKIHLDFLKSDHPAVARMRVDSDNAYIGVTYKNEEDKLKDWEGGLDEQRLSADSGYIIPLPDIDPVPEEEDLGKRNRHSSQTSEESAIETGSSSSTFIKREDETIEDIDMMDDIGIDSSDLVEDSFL
Chain of Platelet-derived growth factor receptor alpha (Homo sapiens), P16234 [V561D] (P16234 whole entry V561D): as the sequence (P16234 whole entry D842V) above, with V561D, V842D counted along it
Chain of Tyrosine-protein kinase FRK (Homo sapiens) (P42685 whole entry): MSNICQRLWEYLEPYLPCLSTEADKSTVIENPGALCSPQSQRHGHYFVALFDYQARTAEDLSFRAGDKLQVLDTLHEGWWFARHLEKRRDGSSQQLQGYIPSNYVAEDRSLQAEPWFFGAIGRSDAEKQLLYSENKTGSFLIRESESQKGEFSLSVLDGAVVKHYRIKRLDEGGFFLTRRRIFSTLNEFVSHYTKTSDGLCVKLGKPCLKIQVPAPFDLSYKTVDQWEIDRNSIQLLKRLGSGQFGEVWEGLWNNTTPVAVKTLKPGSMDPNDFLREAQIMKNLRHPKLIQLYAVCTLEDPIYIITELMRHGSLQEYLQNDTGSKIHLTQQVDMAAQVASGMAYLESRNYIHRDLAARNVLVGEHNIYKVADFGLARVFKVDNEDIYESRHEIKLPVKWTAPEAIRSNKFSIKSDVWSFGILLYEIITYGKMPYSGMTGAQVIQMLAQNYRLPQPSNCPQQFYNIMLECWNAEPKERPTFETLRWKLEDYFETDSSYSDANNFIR

As usually defined, the inhibition is the drop in the measured response relative to a control, in per cent. Consider `CCn1c(-c2nonc2N)nc2c(C#CCN)ncc(OCCCN)c21`, for which the inhibition was determined as 12.2% in experiment [1]; 7.42% in [2]; 11.7% in [3]; 0.26% in experiment [4]; 8.54% in experiment [5]; 2.16% in [6]. In addition, the inhibition in experiment [7] was 5.96%; in [8], 4.02%; in experiment [9], 3.51%; in [10], 9.08%; in experiment [11] it was 25.5%; in experiment [12], -0.39%. Besides, the inhibition in experiment [13] is -0.01%; in [14], -5.89%; in [15], 8.44%; in experiment [16] it was 3.26%; in experiment [17] it was 4.11%; in experiment [18], 6.12%. Moreover, the inhibition in [19] was 9.27%; in experiment [20] it was 1.83%.
Turning to `Cc1cc(-c2ccco2)cc(C)c1/C=C/c1cncc(-c2nn[nH]n2)c1`, the inhibition in [1] is -4.43%; in experiment [2], 5.56%; in experiment [3] it was 9.36%; in experiment [4] it was 3.41%; in [5], 3.27%; in experiment [6], 2.56%. In addition, the inhibition in [7] was 3.42%; in [8] it was 2.25%; in [9], 7%; in experiment [10], 0.05%; in experiment [11], 2.67%; in experiment [12], -0.44%. The inhibition in [13] is -0.05%; in [14], 1.24%; in experiment [15], 0%; in experiment [16], 1.88%; in experiment [17], 3.21%; in experiment [18], 8.81%. Further, the inhibition in experiment [19] amounted to 1.72%; in experiment [20], 2.21%.
In the case of `Nc1nonc1-c1nc2cnccc2n1C1CCCCC1`, the inhibition in experiment [1] worked out at 3.94%; in experiment [2], 3.7%; in experiment [3] it was 18.1%; in [4] it was 2.4%; in experiment [5], 16.9%; in [6] it was 1.78%. In addition, the inhibition turned out to be 19.5% in experiment [7]; 2.95% in [8]; 14.4% in experiment [9]; 4.64% in [10]; 26.4% in experiment [11]; 0.25% in experiment [12]. The inhibition is 0.75% in experiment [13]; -7.07% in [14]; -8.39% in experiment [15]; 3.59% in experiment [16]; 9.55% in experiment [17]; 5.85% in experiment [18]. For the same compound, the inhibition in experiment [19] was 19.5%; in [20], 2.08%.
Regarding `COc1cc2c(cc1Nc1nc(Nc3ccsc3C(N)=O)c3cc[nH]c3n1)N(C(=O)CN(C)C)CCC2`, the inhibition in experiment [1] stood at 28.6%; in [2], 11.4%; in experiment [3], 26.1%; in experiment [4] it was 2.44%; in experiment [5], 3.25%; in [6] it was 1.93%. The inhibition in experiment [7] turned out to be 2.94%; in experiment [8], 3.24%; in experiment [9], 13.9%; in [10], 10.4%; in experiment [11], 33.9%; in experiment [12], 1.91%. Also, the inhibition in experiment [13] amounted to 8.84%; in [14], 77.8%; in experiment [15] it was 95.6%; in experiment [16] it was 11.9%; in experiment [17], 14.2%; in experiment [18], 2.29%. Also, the inhibition in experiment [19] stood at 13.6%; in [20] it was 1.79%.
Turning to `CCn1c(-c2nonc2N)nc2c(C#CC(C)(C)O)nc(O[C@@H](CN)c3ccccc3)cc21`, the inhibition in [1] was 1.93%; in experiment [2] it was 32%; in experiment [3], 70.5%; in [4], 49.8%; in [5], 89.5%; in experiment [6], 34.5%. In addition, the inhibition in [7] was 86.8%; in experiment [8] it was 29.6%; in experiment [9] it was 79.3%; in [10], 50.3%; in experiment [11], 79.5%; in experiment [12], -0.39%. For the same compound, the inhibition was found to be 0.63% in experiment [13]; 27% in experiment [14]; 80.1% in experiment [15]; 41.7% in experiment [16]; 90% in experiment [17]; 9.12% in [18]. In addition, the inhibition in experiment [19] worked out at 47.7%; in [20], 41.8%.
With `NS(=O)(=O)c1ccc(-c2ccc3c(NC(=O)C4CC4)n[nH]c3c2)cc1`, the inhibition in experiment [1] is 8.82%; in experiment [2], 5.05%; in experiment [3], 15.1%; in experiment [4], 1.45%; in [5], 5.77%; in experiment [6], 2.04%. Also, the inhibition in [7] was 1.43%; in [8], -0.07%; in [9], 8.8%; in [10], 6.55%; in experiment [11] it was 5.87%; in experiment [12], 1.62%. The inhibition was 1.3% in experiment [13]; 6.65% in experiment [14]; 5.61% in [15]; 3% in experiment [16]; 8.48% in [17]; 2.82% in [18]. In addition, the values for the inhibition in [19] and in experiment [20] were 4.4% and 3.34%, respectively.
As to `COc1cc(C=NNc2ncnc3c2cnn3Cc2ccccc2)ccc1O`, the inhibition in experiment [1] is 17.2%; in [2] it was 9.07%; in experiment [3] it was 43.3%; in [4], 6.24%; in [5], 42.1%; in experiment [6], -1.14%. In addition, the inhibition was 1.46% in [7]; 6.77% in [8]; 34.3% in experiment [9]; 6.26% in experiment [10]; 26.4% in experiment [11]; 0.54% in [12]. Moreover, the inhibition in experiment [13] is 1.85%; in experiment [14] it was -6.73%; in experiment [15], -1.9%; in experiment [16] it was 7.87%; in experiment [17], 46.3%; in experiment [18], 1.82%. The inhibition is 11.1% in experiment [19] and 7.69% in [20].
